Test systems include SK-MEL-2 melanoma; SN12C renal; UO-31 renal; TK-10 renal; ACHN renal; CAKI-1 renal; A498 renal; CCRF-CEM leukemia; MOLT-4 leukemia; SR leukemia; RPMI-8226 leukemia; OVCAR-8 ovarian; OVCAR-5 ovarian; OVCAR-4 ovarian; SK-OV-3 ovarian; OVCAR-3 ovarian; HS 578T breast; NCI/ADR-RES ovarian; IGROV1 ovarian.
Common to all, as to assay: NCI-60 one-dose screen, 48 h (100 = growth as untreated, 0 = no growth, -100 = all killed)
Conditions in all cases: 10 µM unless noted

Structures are written as SMILES. This is part of a sample that, as a whole, favours compounds with a hit. Of some 83,000 tested, about 20% had one in any assay.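 Interpretation: 100, growth as untreated; towards 0, rising growth inhibition; 0, no net growth; 0 to -100, cell death. Compounds scoring below 10 were considered active.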 Values without a mark were called inactive. Activity calls are given as the source filed them.

`CSc1nc(-c2cc3ccccc3o2)cc(-c2ccc(Cl)cc2)c1C#N`: the growth is 23.8% with SK-MEL-2 melanoma; 36.8% in the test with SN12C renal; -18.2% (active) in the test on UO-31 renal; 54.7% in the test with TK-10 renal; -63% (active) with ACHN renal; 48% with CAKI-1 renal. For the same molecule, the growth with A498 renal is 81.9%; in the test with CCRF-CEM leukemia, 86.8%; in the test with MOLT-4 leukemia it was 94.5%; in the test with SR leukemia, 82.6%; in the test with RPMI-8226 leukemia, 26.6%; in the test on OVCAR-8 ovarian, 28.7%. Moreover, the growth in the test with OVCAR-5 ovarian was 93.7%; with OVCAR-4 ovarian, -57.5% (active); in the test on SK-OV-3 ovarian it was -21.3% (active); with OVCAR-3 ovarian, 37.7%; in the test on HS 578T breast, 76%; in the test on NCI/ADR-RES ovarian, 64.3%.
Turning to `COc1ccc2c(c1)C(=O)/C(=C/c1ccc(O)cc1)O2`, the growth with SK-MEL-2 melanoma is 81.2%; with SN12C renal, 76.8%; with UO-31 renal, -97.4% (active); in the test on TK-10 renal, 75.1%; in the test with ACHN renal it was 96.4%; with CAKI-1 renal it was 71.8%. Also, the growth with A498 renal is 94.8%; with CCRF-CEM leukemia it was 104%; in the test on MOLT-4 leukemia, 62.8%; in the test with SR leukemia, 74.1%; with RPMI-8226 leukemia it was 35.1%; in the test with OVCAR-8 ovarian, 93.1%. Also, the growth with OVCAR-5 ovarian is 103%; with OVCAR-4 ovarian, 85.2%; in the test on SK-OV-3 ovarian it was 104%; in the test on OVCAR-3 ovarian, 48.7%; with HS 578T breast, 73.5%; with NCI/ADR-RES ovarian it was 104%.
`COc1cc(C2C=C(C)N=C3SC=C(C)N32)cc(OC)c1OC` (stereo unspecified): the growth is -39.5% (active) with SK-MEL-2 melanoma; -8.33% (active) in the test with SN12C renal; -87.2% (active) in the test with UO-31 renal; -22.5% (active) in the test on TK-10 renal; -75% (active) in the test with ACHN renal; -49.9% (active) in the test on CAKI-1 renal. Besides, the growth was -27.6% (active) in the test on A498 renal; -17.9% (active) in the test on CCRF-CEM leukemia; -2.68% (active) with MOLT-4 leukemia; -6.27% (active) with SR leukemia; -26.3% (active) in the test with RPMI-8226 leukemia; -45.8% (active) with OVCAR-5 ovarian. The growth with OVCAR-4 ovarian is 12.6%; in the test on SK-OV-3 ovarian, -5.5% (active); with IGROV1 ovarian, -49.8% (active); with HS 578T breast it was 2% (active); in the test with NCI/ADR-RES ovarian it was 19.5%.
On to `CCCCCc1c(C)[nH]c(/C=c2\[nH]/c(=C3/C=c4ccccc4=N3)cc2OC)c1C`, for which the growth was -73.9% (active) in the test on SK-MEL-2 melanoma; -51.4% (active) with SN12C renal; -89.7% (active) in the test with UO-31 renal; -47% (active) in the test with TK-10 renal; -78.3% (active) in the test on ACHN renal; -38.7% (active) in the test with CAKI-1 renal. Besides, the growth with A498 renal is -29.4% (active); in the test with CCRF-CEM leukemia it was -19% (active); in the test on MOLT-4 leukemia, -23.1% (active); with SR leukemia it was -20.3% (active); in the test with OVCAR-8 ovarian it was -41.9% (active); in the test on OVCAR-5 ovarian, -7.96% (active). The growth in the test with OVCAR-4 ovarian is 4.16% (active); in the test with SK-OV-3 ovarian, -17.2% (active); in the test with IGROV1 ovarian it was -4.01% (active); in the test on HS 578T breast, -37.1% (active); in the test on NCI/ADR-RES ovarian, -20.6% (active).
As to `O=C(Nc1cccc(C(F)(F)F)c1)Nc1ccc(OCc2nnc(-c3ccccc3)o2)c(F)c1`, the growth is 67.8% in the test with SK-MEL-2 melanoma; 52.8% in the test on SN12C renal; 26.9% with UO-31 renal; 60.2% with TK-10 renal; 6.63% (active) in the test on ACHN renal; 36.9% with CAKI-1 renal. The growth was 43.5% in the test on A498 renal; 8.15% (active) in the test with CCRF-CEM leukemia; 17% in the test with MOLT-4 leukemia; 5.85% (active) in the test on SR leukemia; 2.02% (active) in the test with RPMI-8226 leukemia; 50.9% in the test with OVCAR-5 ovarian. The growth in the test with OVCAR-4 ovarian is 34.5%; with SK-OV-3 ovarian, 69.1%; with IGROV1 ovarian, 45.9%; in the test on OVCAR-3 ovarian it was 15.6%; with HS 578T breast it was 39.2%; in the test with NCI/ADR-RES ovarian it was 37%.
With `COc1cc(Cn2c(SCC(=O)Nc3ccc(Cl)cc3)nc3ccccc3c2=O)cc(OC)c1OC`, the growth is 81% in the test on SK-MEL-2 melanoma; 71.2% in the test on SN12C renal; 17.7% in the test with UO-31 renal; 67.8% in the test on TK-10 renal; 18.9% in the test with ACHN renal; 71.1% in the test on CAKI-1 renal. Moreover, the growth was 41.4% with A498 renal; 83.1% with CCRF-CEM leukemia; 46.4% in the test with MOLT-4 leukemia; 46.9% in the test with SR leukemia; 28.6% in the test with RPMI-8226 leukemia; 82.2% in the test with OVCAR-5 ovarian. The growth in the test on OVCAR-4 ovarian is 53.4%; in the test on SK-OV-3 ovarian it was 68.2%; with IGROV1 ovarian it was 41.6%; with HS 578T breast it was 7.73% (active); in the test on NCI/ADR-RES ovarian, 51.9%.
Consider `CC/C=C\C/C=C\C[C@H](O)C/C=C1/C(=O)C=C[C@H]1C/C=C\CCC(=O)OC`, for which the growth with SK-MEL-2 melanoma is 65.6% [8.25 µM]; in the test with SN12C renal, 1.16% [8.25 µM] (active); with UO-31 renal it was 48.1% [8.25 µM]; in the test with TK-10 renal, 58.7% [8.25 µM]; in the test with ACHN renal, 26.9% [8.25 µM]; with CAKI-1 renal, 55.3% [8.25 µM]. The growth is 107% [8.25 µM] in the test with A498 renal; -1.3% [8.25 µM] (active) in the test on CCRF-CEM leukemia; 32.7% [8.25 µM] in the test on MOLT-4 leukemia; 7.38% [8.25 µM] (active) in the test on SR leukemia; 15.3% [8.25 µM] in the test on OVCAR-8 ovarian; 71.1% [8.25 µM] in the test with OVCAR-5 ovarian. Moreover, the growth with OVCAR-4 ovarian was 43.3% [8.25 µM]; in the test on SK-OV-3 ovarian, 85.6% [8.25 µM]; in the test on IGROV1 ovarian it was 37.3% [8.25 µM]; with OVCAR-3 ovarian, 4.28% [8.25 µM] (active); in the test with HS 578T breast, 69.1% [8.25 µM]; with NCI/ADR-RES ovarian it was 39.8% [8.25 µM].
In the case of `C=CCn1c(C)nc2ccc(Nc3nc(Nc4ccc(F)cc4)nc4ccccc34)cc21`, the growth was 58.1% with SK-MEL-2 melanoma; 66.2% in the test on SN12C renal; 37.4% in the test with UO-31 renal; 82.3% in the test on TK-10 renal; 67.6% in the test on ACHN renal; 58.2% in the test with CAKI-1 renal. Also, the growth in the test on A498 renal was 59.9%; in the test on CCRF-CEM leukemia it was 22.5%; in the test with MOLT-4 leukemia, -5.55% (active); in the test on SR leukemia, 22.4%; with OVCAR-8 ovarian it was 33.4%; with OVCAR-5 ovarian it was 81.3%. Further, the growth in the test on OVCAR-4 ovarian was 48.3%; with SK-OV-3 ovarian, 98.6%; in the test on IGROV1 ovarian, 51.1%; in the test with OVCAR-3 ovarian it was 51.2%; with HS 578T breast, 54.4%; in the test on NCI/ADR-RES ovarian, 38.4%.
